Drawing on PubChem BioAssay (NCATS), this text covers Potency and activity change, negative = cytotoxic for 40 molecules.

Molecules are shown by their SMILES. Inconclusive results are not listed. Entries that show only a call come without a potency. Activity calls are given as the source filed them. The call rests on the fitted dose curve; in most records, active means well fitted cell-killing curve with a large enough effect; inconclusive means small, poorly fitted or top-dose-only effect; inactive means no such curve, though single readings can be large or run the other way. *1 amine or outer side, *2 acyl side, *3 side chain or, on linkers, in order; H or OH if unused. Where a SMILES comes first, the peptide text is derived from it. Bridges are numbered along the chain shown (N, C = ends). [ ]: non-standard residue; d: D form. The star is where a group is joined. ξ: configuration not given here. X10 = NC1=NCCC(C(N[*:1])C(=O)[*:2])N1; ΔAla(3-NHCONH2) = NC(=O)NC=C(N)C(=O)O; ξβ3hOrn = NCCCC(N)CC(=O)*; Dap = NC[CH](N)C(=O)O

The assay in a line: qHTS of pediatric cancer cell lines to identify multiple opportunities for drug repurposing: Primary screen for Rh41 cells (AID 1347108).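 Further: luminescence drop marks cytotoxic hits; nearly all actives have a fitted effect of over 70% in size.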 Particulars: Rh41 rhabdomyosarcoma viability, CellTiter-Glo luminescence, 48 h; series mostly up to 46 µM. The text has this:
Drug repurposing or repositioning has been offered as a strategy for drug development in oncology programs. This approach has special potential for childhood cancers and other rare or orphan diseases, where the expected return on new drug development has been a disincentive to pharmaceuticals. […] In this project we exploit the poly-pharmacology of drugs to discover new indications via phenotypic screening of a panel of 19 well-characterized cell lines derived from solid tumors seen in children and adolescents. The goal is to identify approved drugs with previously unrecognized anticancer properties that has the potential to reveal new mechanisms and biological processes involved in carcinogenesis or drug resistance. We employed a titration-based paradigm (quantitative high-throughput screening or qHTS), where all compounds were tested at multiple concentrations for their effect on cell viability. Concentration-response curves (CRCs) were derived directly from the primary screen, and both potency and efficacy values were used to identify compounds with robust bioactivity profiles. We screened the NIH Chemical Genomics Center (NCGC) Pharmaceutical Collection (NPC) and Mechanism Interrogation Plate (MIPE) small molecule collections of approved and investigational compounds against these cell lines; and measured metabolically active cells after 48 hours of compound treatment as a proxy for cell viability. […] Assay Submitter: Nathalia J. Martinez, National Center for Advancing Translational Sciences, National Institutes of Health, Rockville, MD, USA; email: natalia.martinez@nih.gov Shen, M et al. Quantitative high-throughput phenotypic screening of pediatric cancer cell lines identifies multiple opportunities for drug repurposing. Oncotarget 2017 Dec 19;9(4):4758-4772. PMID 29435139.
The cells were obtained from University of North Carolina (UNC), Pediatric Preclinical Testing Program (PPT), and Coriell Institute (CI). qHTS cell viability assay: Cells were assayed in growth media at a density of 500-1,000 cells/well. Five microliters of cells were dispensed into 1,536-well, white, solid-bottom, TC-treated plates (Greiner Bio One) using a multidrop dispenser and incubated at 37 degrees C, 5% CO2, under a humidified atmosphere for 5 hours. Twenty-three nanoliters of compounds and controls (neutral control DMSO or positive control bortezomib at final concentration of 2.3 µM) were subsequently transferred by Kalypsys pintool. For primary screens, the MIPE collection was tested at 11-point dilutions (final concentrations range from 0.78 nM to 46 µM) and the NPC collection at 8-point dilutions (final concentrations range from 0.59 nM to 46 µM). Compounds tested in follow-up screens were assayed at 11-point dilutions. Cells were incubated for 48 hours, followed by addition of 3 µL of CellTiter-Glo (Promega). After a 15 min incubation at room temperature, samples were analyzed for luminescence intensity using a ViewLux High-throughput CCD imager equipped with clear filters.
On to `CCOC(=O)NNc1nncc2ccccc12`, for which the Potency result is “inactive”. Same read-out and setting: the same measure for `CCN1C(=O)c2ccccc2C1Nc1ccc(OCCN2CCCCC2)cc1` (stereo not given): “inactive”; for `Cc1[nH]cnc1-c1ccc(Cl)cc1`: “inactive”; for `CC1(C)OC(=O)Nc2ccc(Br)cc21`: “inactive”.

`O=C(c1ccccc1)c1ccccc1`: the Potency entry is “inactive”. As to `CC(=O)N(CC(O)CO)c1c(I)c(C(=O)NCCO)c(I)c(C(=O)NCC(O)CO)c1I` (stereo not given), the Potency result was “inactive”. Same read-out and setting: the same measure for `CC(=O)/C=C/C=C1/C2CCC(C2)C1(C)C` (stereo not given): “inactive”; for `C/C(=C(/OCCOc1ccc(Cl)cc1)c1ccc(Cl)cc1Cl)n1ccnc1`: “inactive”; for `CN1CCCN=C1/C=C/c1cccs1`: “inactive”. Regarding `OC1(c2ccc(Cl)cc2)CCNCC1`, the Potency entry is “inactive”. As for `Cc1c(N)cccc1C(F)(F)F`, the Potency result was “inactive”. For the molecule `CCC(C(=O)NC(=O)NC(C)=O)c1ccccc1` (stereo not given), the Potency entry was “inactive”. For `COc1cc2c(cc1OC)C(=O)CC2`, the Potency entry was “inactive”.

Regarding `CCc1cc(S(=O)(=O)O)c2cc(C(C)C)cccc1-2`, the Potency entry was “inactive”. In the case of `Cc1coc2ccccc2c1=O`, the Potency result is “inactive”. Take `COC(=O)c1c(Cl)c(Cl)c(C(=O)OC)c(Cl)c1Cl`: the Potency result was “inactive”. On to `CN1CCC(Nc2ncc3ncnc(Nc4ccc(F)c(Cl)c4)c3n2)CC1`, for which the Potency entry is “inactive”. Consider `NS(=O)(=O)c1cc(C(=O)NN2C[C@H]3[C@H]4CCC(C4)[C@H]3C2)ccc1Cl`, for which the Potency entry was “inactive”. With `CCCN(CCC)C(=O)C(CCC(=O)OCCCN1CCN(CCOC(=O)Cc2c(C)n(C(=O)c3ccc(Cl)cc3)c3ccc(OC)cc23)CC1)NC(=O)c1ccccc1` (stereo not given), the Potency entry was “inactive”.

`CC(NN)c1ccccc1` (stereo not given): the Potency entry is “inactive”. Still for that read-out and setting: as for `CN1CCCN(C(c2ccccc2)c2ccc(Cl)cc2)CC1` (stereo not given), the entry is “inactive”; as for `O=C(O)C(=O)Nc1cccc(-c2nn[nH]n2)c1`, “inactive”.

Regarding `CCC(=O)O[C@H]1[C@H](O[C@@H]2[C@@H](C)[C@H](O[C@H]3C[C@@](C)(OC)[C@@H](O)[C@H](C)O3)[C@@H](C)C(=O)O[C@H](CC)[C@@](C)(O)[C@H](O)[C@@H](C)C(=O)[C@H](C)C[C@@]2(C)O)O[C@H](C)C[C@@H]1N(C)C`, the Potency entry is “inactive”. Same read-out and setting: the same measure for `Cc1onc(-c2ccccc2)c1C(=O)Cl`: “inactive”; for `O=C(O)/C=C(\CC(=O)O)C(=O)O`: “inactive”; for `O=C1Cc2cc(Cl)ccc2N1`: “inactive”. Consider `N=C(N)c1ccc(OCCCOc2ccc(C(=N)N)cc2)cc1`, for which the Potency entry is “inactive”. Regarding `CC(=O)c1ccc(O)c(C(N)=O)c1`, the Potency result was “inactive”.

In the case of `O=C(O)c1ccccc1S`, the Potency entry was “inactive”. Same read-out and setting: as for `Cc1ncc([N+](=O)[O-])n1C`, the entry is “inactive”; as for `CCCCCC1Nc2cc(C(F)(F)F)c(S(N)(=O)=O)cc2S(=O)(=O)N1` (stereo not given), “inactive”. In the case of `NCCCC(N)CC(=O)NCC1NC(=O)C(CO)NC(=O)C(N)CNC(=O)C(C2CCN=C(N)N2)NC(=O)C(=CNC(N)=O)NC1=O` (stereo not drawn) (H-[Dap]S[Dap](ξβ3hOrn)[ΔAla(3-NHCONH2)][X10]; lactam 1-C; configuration not given here), the activity change, negative = cytotoxic is 17.6% [at 0.597 µM] (inactive). On to `CC(C)C(=O)Nc1cccc(C(F)(F)F)c1`, for which the Potency result was “inactive”. Turning to `CCCC(=O)O[C@]1(C(=O)COC(=O)CC)CC[C@H]2[C@@H]3CCC4=CC(=O)CC[C@]4(C)[C@H]3[C@@H](O)C[C@@]21C`, the Potency result is “inactive”. Take `CCn1ccc(NS(=O)(=O)c2ccc(N)cc2)nc1=O`: the Potency result is “inactive”.

Take `O=C(O)Cc1ccccc1Oc1ccc(Cl)cc1Cl`: the Potency result was “inactive”. For `Cc1ccccc1C(=O)N1CC/C(=N\OS(=O)(=O)O)c2ccc(Cl)cc21`, the Potency entry is “inactive”. As to `OC(CCCN1CCCCC1)(c1ccccc1)c1ccccc1`, the Potency entry is “inactive”.

Regarding `CC(C)=CCC/C(C)=C/CC/C(C)=C/C(=O)OCC(=O)[C@@]1(O)CC[C@H]2[C@@H]3CCC4=CC(=O)C=C[C@]4(C)[C@H]3[C@@H](O)C[C@@]21C`, the Potency entry was “inactive”. Still for that read-out and setting: the same measure for `CC(=O)OCC(=O)Nc1cc(C#N)cc(NC(=O)COC(C)=O)c1Cl`: “inactive”.
